Screening data as filed in PubChem.
This is one part of a sample in which hits are shown more often than they occur.
ST2 IL33 inh: blocks human ST2 binding to IL-33 | Q01638 | hit rate 2.3% among 78,000 | inhibition, % for hits at 17 µM | AlphaLISA ST2-Fc/biotin-IL-33 interaction, 1 h; in the data active = inhibition above about 30%
Target sequence (Q01638 whole entry, looked up): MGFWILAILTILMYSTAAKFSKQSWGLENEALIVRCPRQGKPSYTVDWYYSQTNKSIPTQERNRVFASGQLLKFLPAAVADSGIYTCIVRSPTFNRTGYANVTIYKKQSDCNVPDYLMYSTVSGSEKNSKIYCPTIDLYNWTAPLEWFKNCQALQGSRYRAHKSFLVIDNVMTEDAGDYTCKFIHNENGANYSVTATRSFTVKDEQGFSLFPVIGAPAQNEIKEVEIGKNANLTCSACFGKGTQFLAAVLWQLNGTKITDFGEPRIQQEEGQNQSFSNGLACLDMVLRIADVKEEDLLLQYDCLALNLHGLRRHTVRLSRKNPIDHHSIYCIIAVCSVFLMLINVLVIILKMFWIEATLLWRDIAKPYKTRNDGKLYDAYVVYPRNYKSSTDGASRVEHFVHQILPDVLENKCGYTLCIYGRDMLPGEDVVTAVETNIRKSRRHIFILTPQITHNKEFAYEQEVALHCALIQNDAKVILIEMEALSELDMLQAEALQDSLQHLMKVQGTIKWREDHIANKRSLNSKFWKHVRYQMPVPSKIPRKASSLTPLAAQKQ
Numbers stand for hits; – = inactive; ! = a repeat was not active.

SMILES	ST2 IL33 inh
COc1ccc(S(=O)(=O)N(CC(=O)Nc2cccc(C(C)=O)c2)Cc2ccccc2)cc1	–
O=C1OC(c2ccc(Cl)cc2)=NC1=C(Cl)Cl	–
CCOc1ccc(C=C2C(=O)OC3(CCCCC3)OC2=O)cc1OC	–
Cc1ccc(C(C(=O)NCCc2cnccn2)N(C)C)cc1 (configuration not stated)	–
CCC(C)n1c(=N)c(C(=O)NC2CCCC2)cc2c(=O)n3cccc(C)c3nc21 (configuration not stated)	–
Cc1ccccc1C(=O)N1CCN=C1SCc1cccnc1	–
O=C1C(Oc2ccccc2)C(c2ccc3c(c2)OCO3)N1c1cccc(C(F)(F)F)c1 (configuration not stated)	–
CC1CCc2sc(NC(=O)c3sc4ccccc4c3Cl)c(C(N)=O)c2C1 (configuration not stated)	–
O=C(Nc1ccc(Br)cc1)[C@H]1[C@H](C(=O)O)[C@H]2C=C[C@@H]1C2	–
CN(C(=O)c1cn(-c2ccc(F)cc2F)c(=O)c2ccccc12)c1ccc(Cl)cc1	–
O=S(=O)(c1cccc2nonc12)N1CCOCC1	–
CC1CC(C)CN(S(=O)(=O)c2ccc(Cl)cc2)C1 (configuration not stated)	–
Cc1ccccc1-n1ncc(C(C)NC(=O)CCn2cccn2)c1C (configuration not stated)	–
O=C1CCCC2=C1C(c1ccc(OCc3ccc([N+](=O)[O-])cc3)cc1)C1=C(CCCC1=O)N2	–
COc1ccc(C2=NN(S(=O)(=O)c3ccccc3)C(c3cccc([N+](=O)[O-])c3)C2)cc1OC (configuration not stated)	–
O=C(COc1cccc(Oc2ccccc2)c1)Nc1ccc2c(c1)OCO2	–
Cc1cccc(C2=N/C(=C\c3ccc(N(C)C)cc3)C(=O)O2)c1	39%
O=C1c2ccccc2C(=O)N1CC(O)COc1ccc2ccccc2c1 (configuration not stated)	–
O=S(=O)(c1ccccc1)c1cccc(S(=O)(=O)N2CCOCC2)c1	–
CCOc1ccccc1NC(=O)CSc1nc(-c2ccc(F)cc2)cs1	–
CCCCOC(=O)Nc1ccc(OC)cc1[N+](=O)[O-]	47%
CC1=NC(Nc2nc(C)c3ccccc3n2)=NC(C)(C)C1	36%
CC(=O)NCCCCCNC(C)=O	–
CN(C)c1ccc(/C=C2\N=C(c3ccc([N+](=O)[O-])cc3)OC2=O)cc1	–
CCN1CCN(C(=O)c2cc(=O)c3ccccc3o2)C(C)C1=O (configuration not stated)	–
SMILES	ST2 IL33 inh
CCCSc1nc2c(c(=O)n1-c1ccc(Br)cc1)SCC2	–
CN(Cc1cc2n(n1)CCNC2)Cc1noc(C2CCC2)n1	–
NS(=O)(=O)c1ccc(NC(=O)Nc2ccc(Cl)c(Cl)c2)cc1	–
CCn1cc(C(=O)NC2CCC(C)CC2)c(=O)c2cc(S(=O)(=O)N3CCC(C)CC3)ccc21 (configuration not stated)	–
O=C(COc1ccccc1)N1CCN(S(=O)(=O)c2ccc([N+](=O)[O-])cc2)CC1	–
CCSc1nnc(-c2cccnc2)n1Cc1ccccc1	–
CC1(C(=O)NC2CCCCC2)CCC(=O)N1Cc1ccc(F)cc1 (configuration not stated)	–
CCOc1ccc(N2C(=O)S/C(=C\c3ccccc3)C2=O)cc1	–
COc1ccc(C(=O)OC(C)C(O)c2ccc(OC)cc2)cc1 (configuration not stated)	–
O=C(Cc1c(C(=O)O)[nH]c2ccccc12)NCc1cccnc1	–
O=C(Nc1ccc(Nc2ccccc2)cc1)c1ccc(Cl)cc1[N+](=O)[O-]	43%
CN1CCN(c2nc3c(c(=O)n(C)c(=O)n3C)n2Cc2c(Cl)cccc2Cl)CC1	–
Cc1ccc(C2=N/C(=C\c3cccc(F)c3)C(=O)O2)cc1[N+](=O)[O-]	–
COc1ccc(/C=c2\sc3n(c2=O)CN(c2cccc(F)c2)CN=3)cc1	35%
COc1cc([N+](=O)[O-])ccc1NC(=O)C(C)(C)Oc1ccc(Cl)cc1	30%
COc1cc([N+](=O)[O-])ccc1NC(=O)C(c1ccccc1)c1ccccc1	–
CCN(CC)CCNC(=O)c1cc2cc3cc(OC)ccc3nc2s1	–
O=[N+]([O-])c1cc(C(F)(F)F)ccc1NCCc1ccccc1	33.0%
c1ccc(CCn2cnnc2CNC2CCC3(CCNCC3)CC2)cc1	–
COc1ccc(-c2c3c(=O)n(C)c(=O)n(C)c3c3cccnn23)cc1	–
CCN1CCCC1CNC(=O)c1cc2cc3ccc(OC)cc3nc2o1 (configuration not stated)	–
COc1cc2c(cc1OC)C(C(=O)NCCN(C)C)C1c3ccccc3CCN1C2=O (configuration not stated)	–
O=c1/c(=C/c2ccc(-c3cccc([N+](=O)[O-])c3)o2)sc2nc3ccccc3n12	–
CCOC(=O)c1c(C)[nH]c(C(=O)N2[C@@H]3CC[C@H]2CNC(=O)C3)c1C	–
Nc1nc(N)nc(-c2ccc(Oc3ccccc3)cc2)n1	–
SMILES	ST2 IL33 inh
COCC(=O)N[C@H]1CC[C@]2(C)CC[C@@H]([C@H](C)C(=O)NCc3ccccc3)[C@H](O)[C@H]2[C@@H]1C	–
N#Cc1ccccc1S(=O)(=O)N1C[C@@H]2C[C@H](C1)c1ccc(-c3ccccc3CN3CCOCC3)c(=O)n1C2	–
COc1ccc(OC)c(C2CC(=O)N3CN(Cc4ccccc4)CSC3=C2C#N)c1 (configuration not stated)	–
COc1ccc(-c2ccc(/C=C3\C(=O)N(c4cccc(Cl)c4)N=C3C)o2)cc1[N+](=O)[O-]	49%
COc1ccc(NC(=O)COc2ccccc2)c([N+](=O)[O-])c1	–
O=C1OC(c2ccc(Cl)cc2Cl)=N/C1=C\c1ccccc1	–
Nc1c(Oc2ccccc2)c(Oc2ccccc2)c(N)c2c1C(=O)c1ccccc1C2=O	92%
CCCC(=O)Nc1cccc(C(=O)NCc2cc(-c3ccccn3)no2)c1	–
N#CC(C#N)=C1C(Cl)=C(N2CCCCC2)c2ccccc21	82%
Cc1ccn2cc(-c3ccc(Cl)cc3)nc2c1	–
O=C(Nc1ccc(I)cc1)c1cccc([N+](=O)[O-])c1	–
CCOc1cccc(S(=O)(=O)N=C2C=C(C(C)(C)C)C(=O)C(C(C)(C)C)=C2)c1	–
Cc1ccc(-c2noc([C@@H]3C[C@H](NC(=O)Nc4cccc(F)c4)CN3C)n2)cc1	–
Cc1cnc(C)c(N2CCN(C(=O)CC3C(=O)NCCN3CCc3ccccc3)CC2)n1 (configuration not stated)	–
CN1C[C@@H](NC(=O)c2ccccc2)C[C@H]1c1nc(-c2ccc(F)cc2)no1	–
COc1cc(OC)c(OC)cc1CN1CCC(N2CCCCC2)CC1	–
Cc1ccccc1/C=C1\Sc2ccccc2N(CC(=O)NC(C)c2ccccc2)C1=O (configuration not stated)	32%
Cc1ccccc1-c1nc2cc(N=Cc3cc([N+](=O)[O-])ccc3O)ccc2o1	–
COCc1c(C(=O)NCc2ccc3c(c2)CCCN3C)cnn1-c1ncc(C)c(-c2cccs2)n1	39%
CCCCOc1ccc(/C=C2\N=C(c3cccc([N+](=O)[O-])c3)OC2=O)cc1	–
CCCCN(CC)C(=O)C1c2cc(OC)c(OC)cc2C(=O)N(C)C1c1ccc(OC)cc1 (configuration not stated)	–
COc1cc([N+](=O)[O-])ccc1-c1ccc(/C=C2\C(=O)ON=C2c2ccccc2)o1	34%
COc1ccc(C2C(C#N)=C(N)Oc3cc(C)oc(=O)c32)cc1OCc1ccccc1 (configuration not stated)	32.0%
CSc1ccc(-c2nc(CSCC(=O)NCCC3=CCCCC3)c(C)o2)cc1	–
Cc1ccsc1[C@@H]1CCN(Cc2ccnc(C(C)C)n2)C[C@H]1O	–
